In all, about 190,000 compounds went through this assay and about 1,600 (0.84%) were called active. Many of the other results were omitted from the sample, so actives are more common in it than they were. A number with no mark means an inactive call.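 How the source made its calls: active means inhibition above a set limit, derived from the sample mean plus 3 SD (cut at about 45% in these data); inconclusive means one replicate passes the limit while the other fails; inactive means the rest.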

One may read the inhibition as the change of the read-out against control, counted positive when it falls.

The assay can be described thus: inhibitors of APP translation via 5'UTR reporter, primary screen, APP 5'UTR luciferase, SH-SY5Y cells (AID 1285). The following applies: SH-SY5Y APP 5'UTR-luciferase reporter, luminescence; at 2 µM; active compounds read high.
For `Cc1cc(C(C)(C)C)cc(S(=O)(=O)Nc2ccc(C(=O)O)cc2)c1C`, the inhibition is 2.7%.
Consider `CSCC[C@H](NC(=O)NC1CCCC1)C(=O)O`, for which the inhibition was 20.9%.
In the case of `COc1ccc(C(CCNCc2ccccc2F)c2ccc(F)cc2)cc1` (configuration not stated) it was 50.4% (active); in that of `Nc1nonc1-c1nc2ccccc2n1Cc1ccc(F)cc1`, -0.7%; in that of `CCOc1ccc(CCNC(=O)C2=C(C)C(=O)OC23CCC(C)CC3)cc1OCC` (configuration not stated), -9.6%.
In the case of `COc1cccc(OCCOc2cccc(/C=N/n3cnnc3)c2)c1` it was -90.8%; in that of `Cc1ccc(S(=O)(=O)C2C(=O)NC3(C)CC2c2ccccc2O3)cc1` (configuration not stated), -1.5%.
On to `CCOC(=O)c1[nH]c2c(c1C)C(=O)CC(c1ccc(N(C)C)cc1)C2` (configuration not stated), for which the inhibition is -13.3%.
In the case of `CCOc1ccccc1C(=O)NCc1ccco1` it was -2.6%; in that of `Nc1nnc(SCC(=O)OCc2ccc(Cl)c(Cl)c2)s1`, 86.8% (active); in that of `CNC(=S)NNC(=O)c1cccn(Cc2ccccc2)c1=O`, 4.8%.
In the case of `COC(=O)c1ccc(CSc2nnc(N)s2)o1` it was -10.2%; in that of `CNc1ccc(NC(C)=O)cc1[N+](=O)[O-]`, -17.6%.
`CC(=O)Nc1ccc(OCC(=O)NCc2ccc(C)cc2)cc1`: the inhibition is -8.4%.
In the case of `Cc1ccc(C(C)C)cc1OCCN1CCCC1` it was -3.6%.
In the case of `CCCn1c(N)c(C(=O)CSc2nc3ccccc3c(=O)n2-c2ccc(OC)cc2)c(=O)[nH]c1=O` it was -3.9%; in that of `COc1ccc(CS(=O)/C(Cl)=C(/Cl)C(=O)Nc2ccc(OC)nc2)cc1` (configuration not stated), 94% (active).
In the case of `COc1ccc(C)c(Cn2c(-c3nonc3N)nc3ccccc32)c1` it was 90.7% (active); in that of `CCOc1ccccc1NC(=O)CCc1ccc(C)o1`, 9.7%; in that of `O=C(CCC(=O)c1cccs1)NC1CCCCCC1`, -18.6%.
Regarding `O=c1nc(N/N=C/c2ccco2)cn[nH]1`, the inhibition was 12.4%.
In the case of `COc1ccc(OC(C)C(=O)NCCc2nc3ccccc3[nH]2)cc1` (configuration not stated), the inhibition is -10.4%.
In the case of `CCC(C)(C)c1ccc(Oc2ccc(NC(=O)COC(=O)C3=COCCO3)cc2)cc1` it was 45.6% (active); in that of `COc1ccc(NC(=S)Nc2ccccc2Cl)cn1`, -6.6%; in that of `CC(=O)Nc1ccc(S(=O)(=O)N2CCSCC2)cc1`, 11.7%.
In the case of `Cc1cc(N2CCN(C)CC2)nc2ccc(NC(=S)N3CCOCC3)cc12` it was -5.6%.
In the case of `COCCn1c(C)cc(C2=NNC(=Nc3ccc(F)cc3)SC2)c1C` it was -82.3%.
As for `O=C(COc1ccc(NC(=O)c2ccccc2[N+](=O)[O-])cc1)c1ccc(F)cc1`, the inhibition is -3.2%.
In the case of `CCOC(=O)CN/C=C(\C#N)c1ccc(F)cc1`, the inhibition was -29.3%.
In the case of `O=C1/C(=C\c2cccnc2)CN(Cc2ccccc2)C/C1=C\c1cccnc1` it was 97.1% (active); in that of `Cc1ccc(C2CC(=O)NC(SCC(=O)OCc3ccccc3)=C2C#N)o1` (configuration not stated), 18%.
Consider `Cc1ccc(/C=N/NC(=O)COc2ccccc2-c2ccccc2)cc1`, for which the inhibition was 97% (active).
In the case of `Cc1ccsc1C(=O)N/N=C/c1ccc([N+](=O)[O-])cc1` it was -37.2%; in that of `CN1CCC(OC(=O)COc2ccc(Cl)cc2Cl)CC1`, -5.1%.
In the case of `C/C(Cn1nnc2ccccc21)=N\OC(=O)c1cc(F)c(F)cc1Cl` it was -4.6%; in that of `Cc1[nH]c2ccccc2c1-c1ccc(Cl)nn1`, 5.5%.
Take `Cc1cc(-c2n[nH]c(=S)n2/N=C/C(Br)=C/c2ccccc2)n[nH]1`: the inhibition was 83.5% (active).
Turning to `COc1ccc(OC)c(Cc2nnc(CCC(=O)NC3CCCC3)o2)c1`, the inhibition is -10.4%.
In the case of `CCNC(=O)CCc1nc(-c2ccc(C(C)(C)C)cc2)no1` it was 51.8% (active); in that of `CCOc1ncccc1C(=O)OCC(=O)NC1CC1`, 17%.
For the compound `Nc1nonc1-n1nnc(C(=O)N/N=C/c2cc(Br)ccc2O)c1CSC1=NCCS1`, the inhibition is 54.3% (active).
In the case of `COCCNC(=O)c1ccc(-n2c(SCc3cccnc3)nc3ccccc3c2=O)cc1` it was -4.3%.
In the case of `COc1ccc(CC(=O)N/N=C(\C)c2ccccn2)cc1` it was 23.4%; in that of `CN1CCC(=NNC(=O)c2ccc(N(Cc3ccc(Cl)cc3)S(C)(=O)=O)cc2)CC1`, -0.2%.
In the case of `CCOC(=O)C(NC(=O)CC(C)C)(Nc1sc2c(c1C(N)=O)CCCC2)C(F)(F)F` (configuration not stated) it was 5.1%.
Regarding `Cc1ccc(NC(=O)OCc2cncs2)cc1`, the inhibition was -41.4%.
In the case of `C/C(=C\c1ccccc1)C1NC(=O)c2c(sc3c2CCCC3)N1` (configuration not stated), the inhibition is 14.6%.
With `Cc1ccc(NC(=O)c2ccn(C(=O)Nc3ccccc3)n2)c(C)c1`, the inhibition is -34.7%.
In the case of `CCCn1c(NC(=O)C23CC4CC(CC(O)(C4)C2)C3)nc2ccccc21` it was 9%; in that of `O=C(/C=C/c1ccc(N2CCOCC2)cc1)c1ccccc1`, -140%; in that of `COc1cccc(CC(=O)N2CCCC(CCC(=O)N3CCN(c4ccccn4)CC3)C2)c1` (configuration not stated), -8.5%.
Turning to `CN1CCN(C(=O)CCc2nc(-c3ccc(Cl)cc3)no2)CC1`, the inhibition is 9.1%.
In the case of `O=C(Nc1ccc2c(c1)OCO2)c1sc2cc(Cl)ccc2c1Cl` it was -85%; in that of `COc1ccc(Br)cc1/C=N/NC(=O)c1cccc(S(=O)(=O)N2CCOCC2)c1`, -16.1%.
In the case of `Cn1nnc(NC(=O)CSc2ncn[nH]2)n1` it was 53.1% (active); in that of `COc1ccc(-n2nnnc2-c2nc3ccccc3s2)cc1`, -237%; in that of `CC(C)(O)C#Cc1ncc(C(F)(F)F)cc1Cl`, -2.7%.
In the case of `Cc1ccc(C(=O)NN(CCC#N)C2=NS(=O)(=O)c3ccccc32)cc1` it was -1.1%.
In the case of `COC(=O)Nc1nc2ccc(Sc3ccccc3)cc2[nH]1`, the inhibition was 91.5% (active).
In the case of `CCO/C=C1\C(=O)N(c2ccc(OCC)cc2)C(=O)c2ccccc21` it was -6.3%; in that of `COc1ccc(OCC(=O)NNC(=O)c2cccc(C)c2)cc1`, -16.1%; in that of `N=c1c2c(-c3ccccc3)c(-c3ccccc3)oc2ncn1Cc1ccco1`, -10.8%.

These data come from PubChem BioAssay AID1285 (Columbia University Molecular Screening Center, 2008).
